# Test results as given in PubChem BioAssay AID1434 (Sanford-Burnham Center for Chemical Genomics, 2008).
# The campaign covered roughly 220,000 compounds. About 1,600 (0.73%) were called active.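 Rule for the calls: active = mean inhibition across duplicate retests at 20 µM reaching about 50% (limit read from the data); inactive = the rest, inconclusive results apart.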 The sample as a whole holds a higher share of actives than the screen did.
# Molecular target: Runt-related transcription factor 1 (Homo sapiens) + Core-binding factor subunit beta (Homo sapiens) (UniProt Q01196+Q13951)
# Assay: disruptors of Runt domain/CBFb-SMMHC interaction – biochemical, FRET, Cerulean-Runt, Venus-CBFb-SMMHC, uHTS, primary screen (AID 1434);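 note: 0% = DMSO wells and 100% = wells with excess untagged CBFb-SMMHC; inhibitors lower the FRET ratio by blocking Runt binding to CBFb-SMMHC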
# Conditions: Cerulean-Runt/Venus-CBFb-SMMHC FRET ratio 530/480, 1 h, at 20 µM, stronger effect = higher value
# Chain of Runt-related transcription factor 1 (Homo sapiens) + Core-binding factor subunit beta (Homo sapiens) (Q01196 whole entry, looked up, the tested form may be a part): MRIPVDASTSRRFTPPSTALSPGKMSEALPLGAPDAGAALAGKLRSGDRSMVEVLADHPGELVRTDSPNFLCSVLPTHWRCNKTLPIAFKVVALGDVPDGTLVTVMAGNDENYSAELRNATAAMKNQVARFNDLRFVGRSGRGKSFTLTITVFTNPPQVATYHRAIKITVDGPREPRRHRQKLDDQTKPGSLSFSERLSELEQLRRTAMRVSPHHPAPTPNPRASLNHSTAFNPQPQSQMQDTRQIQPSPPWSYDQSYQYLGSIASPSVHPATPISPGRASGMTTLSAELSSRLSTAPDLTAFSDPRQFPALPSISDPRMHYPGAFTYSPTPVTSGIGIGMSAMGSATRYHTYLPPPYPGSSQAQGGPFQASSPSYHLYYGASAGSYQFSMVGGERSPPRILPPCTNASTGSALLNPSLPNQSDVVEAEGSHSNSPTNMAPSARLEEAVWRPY
# Chain of Runt-related transcription factor 1 (Homo sapiens) + Core-binding factor subunit beta (Homo sapiens) (Q13951 whole entry, looked up, the tested form may be a part): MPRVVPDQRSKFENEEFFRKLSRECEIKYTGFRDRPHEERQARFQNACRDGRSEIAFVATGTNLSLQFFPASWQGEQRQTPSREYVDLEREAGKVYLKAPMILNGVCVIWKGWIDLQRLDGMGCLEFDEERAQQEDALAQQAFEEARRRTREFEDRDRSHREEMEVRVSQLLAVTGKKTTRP
SMILES,inhibition,inhibition (retest duplicate average) [%]
N#Cc1c(N)n(CCOC(=O)c2ccc(Cl)cc2)c2nc3ccccc3nc12,116% (active),152
N#Cc1ccc(Oc2ccc(C(F)(F)F)cc2NC(=O)c2ccc(F)cc2)cc1,-0.8% (inactive),–
Cc1cc(C#N)c(SCC(N)=O)nc1-c1ccc(F)cc1,14.7% (inactive),–
CCC(C)(C)n1nnnc1C(c1cccs1)N1CCN(Cc2ccccc2)CC1 (stereo not drawn),3.1% (inactive),–
Cc1cc(=O)[nH]c(N/N=C/c2ccc3c(c2)OCCO3)n1,-9.8% (inactive),–
NC(=O)c1c(NC(=O)CSc2nc(N)cc(=O)[nH]2)sc2c1CCCC2,-8.6% (inactive),–
C/C(CC1CC(C)(C)OC1=O)=N/Nc1nc(-c2ccccc2)cs1 (stereo not drawn),-0.6% (inactive),–
N#CC1=C(N)OC2=C(C(=O)CCC2)C1C1CC=CCC1 (stereo not drawn),4.6% (inactive),–
CCCn1c(N)c(C(=O)CSc2nnc(-c3cccnc3)n2-c2ccc(C)cc2C)c(=O)[nH]c1=O,0.2% (inactive),–
Cc1ccccc1Cn1c(=O)[nH]c2ccccc21,-2% (inactive),–
CCCN1C2=C(C(=O)CCC2)C(c2ccc(O)c(Br)c2)C2=C1CCCC2=O,118% (active),118
CCN(CC)CCn1c(/N=C/c2cc(Br)ccc2O)nc2ccccc21,-10.6% (inactive),–
CN1CCNC(=O)C1CC(=O)N1CC=C(c2ccc(F)cc2)CC1 (stereo not drawn),-7.4% (inactive),–
O=C(CN1CCc2ccccc21)NC(c1ccccc1)c1ccccc1,-0.8% (inactive),–
Cc1ccc(C(=O)OC(C)CN2CCOCC2)cc1 (stereo not drawn),-0.1% (inactive),–
COc1ccc(C(=O)N/N=C2\CCS(=O)(=O)c3ccc(F)cc32)cc1OC,-4.7% (inactive),–
CCN(CC)c1nc(-c2ccccc2)cc(C(F)(F)F)c1C#N,130% (active),57.3
Fc1cc(F)c2nc(Nc3nc4c(F)cccc4s3)sc2c1,4.2% (inactive),–
COc1cc(C(=O)N[C@@H](C)C(=O)NCc2ccco2)cc(OC)c1OC,-2.9% (inactive),–
CCCc1cc(=O)oc2c(C)c(O)c(CN3CCCCC3)cc12,70.4% (active),121
COc1cc(C(=O)N2C(=O)c3cccc(N)c3C2=O)cc(OC)c1OC,87.1% (active),51.3
O=C(NCc1ccco1)c1cccn2c(=O)c3c4c(sc3nc12)CCCC4,0.4% (inactive),–
COc1cc(CNc2ncn[nH]2)ccc1OCc1ccccc1C,-0.6% (inactive),–
O=C1OC(/C=C/c2ccccc2)=NC/1=C/c1ccco1,-22.3% (inactive),–
CC(C)=C1C2CCC1C1C(=O)N(NC(=O)c3ccco3)C(=O)C21 (stereo not drawn),-1.2% (inactive),–
CCOC(=O)c1oc2c(CN3CCN(CCO)CC3)c(O)c(CC)cc2c(=O)c1-c1nc2ccccc2s1,47.8% (inactive),–
CC(C)c1ccc(Nc2ncccc2C#N)cc1,2.1% (inactive),–
CCc1ccc(NC(=O)CSc2nc3ccccc3c(=O)n2CCN2CCOCC2)cc1,-3.7% (inactive),–
